Compound activity (PubChem)
In the library only some 3% were active in any assay of this set; here they are far more common.
BH1578 lux ind: inducers of Vibrio cholerae quorum light production without autoinducers. V. cholerae BH1578 lux reporter, luminescence, 6 h. activation, % at 18.7 µM. actives 0.16% (n = 350,000). AID 588436; in the data active = activation mostly above about 9.7%, no sharp cut-off
GDH-TPI inh: GDH-TPI coupled enzyme inhibition counter-screen; inhibition, % at 4.8 µM; GDH-TPI coupled enzyme counterscreen, NADH absorbance; AID 588335; actives 1.2% (n = 360,000); in the data active = inhibition above about 30%;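 note: 0% = DMSO wells and 100% = wells lacking the enzyme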
Mtb FBA inh: Mtb fructose-bisphosphate aldolase inhibition; actives 2.3% (n = 360,000); P9WQA3; inhibition, % at 1 µM; AID 588726; purified M. tuberculosis FBA, fluorescence read-out; in the data active = inhibition above about 27%;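 note: 0% = vehicle and 100% = reference inhibitor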
Target sequence (P9WQA3 whole entry, looked up): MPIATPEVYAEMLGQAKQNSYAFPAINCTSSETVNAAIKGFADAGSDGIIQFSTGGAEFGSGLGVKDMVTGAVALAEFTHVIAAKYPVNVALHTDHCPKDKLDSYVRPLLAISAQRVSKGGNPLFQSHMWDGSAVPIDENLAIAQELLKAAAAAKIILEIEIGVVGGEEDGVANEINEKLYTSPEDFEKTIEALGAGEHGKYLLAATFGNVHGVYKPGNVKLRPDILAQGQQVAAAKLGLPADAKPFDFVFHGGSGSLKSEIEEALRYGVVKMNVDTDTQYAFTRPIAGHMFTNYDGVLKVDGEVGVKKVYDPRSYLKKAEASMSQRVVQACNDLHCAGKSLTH
Mtb BioA inh: BioA (M. tuberculosis) enzyme inhibition; purified M. tuberculosis BioA enzyme, plate reader; inhibition, % at 9.99 µM; actives 0.096% (n = 360,000); in the data active = inhibition above about 40%
* marks the source's active call; other numbers are inactive results; i = inactive; . = no result given; + = active, no number.

SMILES	BH1578 lux ind	GDH-TPI inh	Mtb FBA inh	Mtb BioA inh
CN1CCc2c(sc3nc(SCC(=O)N4CCCCC4)n(-c4ccccc4)c(=O)c23)C1	i	39*	21	-2
C[C@@H]1CN([C@@H](C)CO)C(=O)c2cc(C#CC3CCCC3)cnc2O[C@H]1CN(C)Cc1ccncc1	.	.	.	0
C=C(C)CSc1nc2nc(C)c(Br)cc2[nH]1	0	36*	2	-1
CCOC(=O)c1cc2c(=O)n3ccccc3nc2n(Cc2ccco2)c1=NC(=O)c1ccc(OC)cc1	i	11	115*	.
COc1cc(C)ccc1OCCOc1ccccc1Cl	3	-5	118*	0
O=C(CSc1nc2nc(-c3cccs3)cc(C(F)(F)F)c2c(=O)[nH]1)C(F)(F)F	i	14	+	0
COc1ccc(NC(=S)NCC2CCCO2)c(C)c1 (configuration not stated)	0	7	2	.
O=C(NC(=S)NC1CCN(Cc2ccccc2)CC1)c1ccc(F)cc1	i	2	+	0
COCCN1C=C(C(=O)OC)C(c2ccccc2C(F)(F)F)C(C(=O)OC)=C1	i	9	155*	-1
Cn1c2ccccc2c2cc(C(=O)NNS(=O)(=O)c3ccc(F)cc3)sc21	i	34*	23	-1
Cc1ccc(/C=N/NC(=O)c2ccncc2)o1	-1	38*	-4	-2
COc1ccccc1N1CCN(C(=O)/C=C/c2ccc3c(c2)OCO3)CC1	-1	43*	1	2
CCOC(=O)c1sc(NC(=S)NC(=O)c2ccco2)nc1C	0	35*	1	0
O=[N+]([O-])c1ccc(-c2cn3ccccc3n2)cc1	-1	18	-1	-3
C[C@@H]1CCCCO[C@@H](CN(C)Cc2ccc(C(=O)O)cc2)[C@@H](C)CN([C@@H](C)CO)C(=O)c2cc(NC(=O)Cc3ccccc3)ccc2O1	.	.	.	1
CCC(=O)Nc1ccc2c(c1)C(=O)N(C)[C@H]1CC[C@H](CC(=O)Nc3ccc(OC)cc3)O[C@@H]1CO2	.	.	.	-2
COc1ccc(/C=N/NC(=O)c2ccc(O)cc2O)cc1CSc1ccccn1	2	38*	-1	1
O=C(C[C@H]1C[C@H]2c3cc(NS(=O)(=O)c4ccccc4)ccc3O[C@H]2[C@@H](CO)O1)NCC1CC1	.	.	.	0
COc1cccc(S(=O)(=O)N[C@H]2CC[C@@H](CC(=O)NCc3ccc(Cl)cc3)O[C@H]2CO)c1	.	.	.	-2
C[C@@H]1CN([C@@H](C)CO)C(=O)c2cc(NS(=O)(=O)c3ccc(F)cc3)ccc2O[C@@H](C)CCCCO[C@H]1CN(C)C(=O)CCC(F)(F)F	.	.	.	0
CN(C)C(=O)C[C@H]1CC[C@@H]2[C@H](COc3ccc(NC(=O)C4CC4)cc3C(=O)N2C)O1	.	.	.	-1
O=C(CSc1nnc(SCc2ccccc2)s1)N/N=C/C=C/c1ccco1	-5	15	-4	.
CCC(=O)N(C)C[C@H]1Oc2ncc(-c3ccc(C(=O)N(C)C)cc3)cc2C(=O)N([C@H](C)CO)C[C@H]1C	.	.	.	1
CC(C)c1nc2cc(Cl)ccc2n(Cc2ccccc2)c1=O	0	-10	3	.
C[C@@H]1CCCCO[C@@H](CN(C)S(=O)(=O)c2cccs2)[C@@H](C)CN([C@H](C)CO)C(=O)c2cc(NC(=O)CCCCCC(=O)Nc3ccccc3N)ccc2O1	.	.	.	0
SMILES	BH1578 lux ind	GDH-TPI inh	Mtb FBA inh	Mtb BioA inh
O=C(Nc1cccc(-c2nc3cccnc3s2)c1)c1ccco1	i	6	1	6
O=c1oc2ccc(Cl)cc2nc1/C=C(\O)c1ccco1	0	37*	-2	.
O=C(N[C@H]1CC[C@@H](CCNS(=O)(=O)c2ccccc2)O[C@@H]1CO)c1cccc(F)c1	.	.	.	12
CCCC(=O)Nc1ccc2c(c1)OC[C@H](C)N(C(=O)C1CCCC1)C[C@@H](C)[C@@H](OC)CN(C)C2=O	.	.	.	-2
Cc1ccc(-c2cc(C(=O)O)c3ccccc3n2)c(C)c1	i	21	8	-2
COC(=O)c1ccc2c(CCO)c[nH]c2c1	i	17	+	-1
COc1ccc(S(=O)(=O)Nc2ccc3c(c2)C(=O)N([C@H](C)CO)C[C@H](C)[C@H](CN(C)C(=O)NC2CCCCC2)OCCCC[C@H](C)O3)cc1	.	.	.	-1
CCOC(=O)C(=CNc1cc(C)ccc1C)C(=O)OCC	-6	34*	-2	-7
Cn1c(=O)c2cc(NC(=O)CCc3cccnc3)ccc2n1Cc1cccc(C(F)(F)F)c1	i	5	141*	12
COCC(=O)Nc1ccc2c(c1)[C@H]1C[C@H](CC(=O)N3CCc4ccccc4C3)O[C@H](CO)[C@H]1O2	.	.	.	10
Cc1ccc2c(CN3CCN(Cc4ccccc4)CC3)cc(=O)oc2c1	-1	6	0	4
C[C@@H]1CN([C@H](C)CO)C(=O)c2cccc(NC(=O)C3CC3)c2O[C@@H]1CN(C)Cc1ccc(C(=O)O)cc1	.	.	.	-2
CN(C)Cc1c(O)ccc2c(=O)c(-c3ccccc3Cl)c(C(F)(F)F)oc12	0	36*	2	0
COc1cc(/C=C2\SC(=O)N(c3ccc(O)cc3)C2=O)cc(OC)c1OC	0	48*	-3	-2
O=c1[nH]cnc2sc3c(c12)CN(Cc1ccccc1)CC3	-6	23	52*	0
CC(C)C(=O)Nc1ccc2c(c1)C(=O)N(C)[C@H]1CC[C@@H](CC(=O)Nc3ccccc3)O[C@H]1CO2	.	.	.	0
COc1ccc(-c2cc(C(=O)OCC(=O)N3CCOCC3)c3ccccc3n2)cc1	i	22	19	1
CS(=O)(=O)N(CC(=O)N/N=C/c1cccc2c1OCCO2)c1ccccc1Br	i	5	15	.
COc1ccc(NC(=O)N(C)C[C@H]2Oc3ccc(NC(=O)Nc4ccc5c(c4)OCO5)cc3CC(=O)N([C@@H](C)CO)C[C@@H]2C)cc1	.	.	.	-3
Cc1ccc(NC(=S)Nc2ccccn2)cc1C	0	-1	-2	-2
COc1ccc(S(=O)(=O)Nc2ccc3c(c2)C(=O)N([C@H](C)CO)C[C@H](C)[C@H](CN(C)S(C)(=O)=O)OCCCC[C@H](C)O3)cc1	.	.	.	0
O=c1c2ccccc2nc(/C=C/c2ccc(O)c(O)c2)n1-c1ccccc1	i	43*	-6	-1
O=C(Cc1ccccc1)N1CCN(c2ccccc2F)CC1	-1	7	1	0
CC(C)N1CCc2c(sc(N)c2C#N)C1	i	32*	22	-11
CC1CCN(C(c2cc3cc4c(cc3[nH]c2=O)OCO4)c2nnnn2CC2CCCO2)CC1 (configuration not stated)	0	6	3	-1
CC1(C)CC(=O)c2sc(NC(=O)CN3CCCCC3)nc2C1	-1	34*	1	0
O=c1cc(/C=C/c2ccccc2)oc2ccccc12	-1	32*	6	0
CC(C)c1c(C(=O)N/N=C/C=C/c2ccccc2)nnn1-c1nonc1N	i	39*	-1	9
COc1ccc2ccc3cccc[n+]3c2c1	0	-2	134*	0
COc1cccc(-c2ccc3n(c2=O)C[C@H]2[C@H](CO)[C@@H](C(=O)NCCN4CCCCC4)N(C)[C@@H]32)c1	.	.	.	1
